In the supplement of paper PMC11732987, “Enantioselective OTUD7B fragment discovery through chemoproteomics screening and high-throughput optimisation” (Communications Chemistry, 2025):

Legend:
Experiment in all cases: log2 ratio of Biotin-Ahx-Ub-VS probe labelling (fragment/DMSO); higher = less target engagement (more negative = stronger competition), active = hit call of the paper (q ≤ 0.05, log2 ratio ≤ -1)
Details in all cases: compound concentration: 200 uM; treatment time: 3 h
USP19 = biological target: T1, USP19 (UniProt O94966)
T1 sequence (whole entry): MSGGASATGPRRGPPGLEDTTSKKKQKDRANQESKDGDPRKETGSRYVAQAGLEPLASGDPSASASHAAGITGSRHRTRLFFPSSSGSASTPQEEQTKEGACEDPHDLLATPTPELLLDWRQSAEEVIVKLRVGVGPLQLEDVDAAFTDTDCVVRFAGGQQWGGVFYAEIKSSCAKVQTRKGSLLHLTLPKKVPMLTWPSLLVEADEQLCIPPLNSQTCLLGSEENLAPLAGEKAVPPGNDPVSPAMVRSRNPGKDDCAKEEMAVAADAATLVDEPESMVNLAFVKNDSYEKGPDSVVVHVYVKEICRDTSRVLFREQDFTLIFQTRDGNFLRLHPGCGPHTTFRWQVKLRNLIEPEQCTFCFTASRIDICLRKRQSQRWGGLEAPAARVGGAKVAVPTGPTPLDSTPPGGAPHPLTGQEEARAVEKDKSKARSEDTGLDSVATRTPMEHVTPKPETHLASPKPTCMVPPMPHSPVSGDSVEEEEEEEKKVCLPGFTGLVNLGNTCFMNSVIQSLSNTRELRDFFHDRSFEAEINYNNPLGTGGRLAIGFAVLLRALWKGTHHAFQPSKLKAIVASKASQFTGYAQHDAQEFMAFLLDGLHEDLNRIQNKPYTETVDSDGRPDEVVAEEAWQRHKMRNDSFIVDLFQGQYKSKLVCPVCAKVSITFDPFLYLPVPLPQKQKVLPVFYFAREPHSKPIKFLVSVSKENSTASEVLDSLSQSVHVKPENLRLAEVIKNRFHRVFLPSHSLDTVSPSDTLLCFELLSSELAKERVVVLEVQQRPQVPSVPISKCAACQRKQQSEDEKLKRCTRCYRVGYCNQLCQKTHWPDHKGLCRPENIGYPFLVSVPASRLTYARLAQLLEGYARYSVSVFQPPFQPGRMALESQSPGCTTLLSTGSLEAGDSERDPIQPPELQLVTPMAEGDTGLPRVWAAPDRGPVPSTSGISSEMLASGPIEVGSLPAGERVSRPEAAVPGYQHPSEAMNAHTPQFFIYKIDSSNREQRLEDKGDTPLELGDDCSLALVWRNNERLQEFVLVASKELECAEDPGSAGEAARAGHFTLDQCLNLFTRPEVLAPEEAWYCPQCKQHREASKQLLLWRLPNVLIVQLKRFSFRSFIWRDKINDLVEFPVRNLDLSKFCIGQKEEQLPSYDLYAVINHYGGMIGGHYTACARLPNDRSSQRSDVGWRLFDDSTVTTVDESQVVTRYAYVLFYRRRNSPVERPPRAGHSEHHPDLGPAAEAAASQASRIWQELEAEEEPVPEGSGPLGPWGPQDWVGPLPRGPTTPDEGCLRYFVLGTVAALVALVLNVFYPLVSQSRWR
Summary of the method: (§1)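 Average log2 ratios of fragment over vehicle were obtained by unpaired t-test from global-median-normalised Spectronaut label-free quantities. Proteins with ≥2 unique peptides were included. HEK293T lysate (495 µg per sample) was treated in triplicate with fragment at 200 µM or vehicle for 3 h, then with Biotin-Ahx-Ub-VS at 0.5 µM final for 1 h, and labelled DUBs were NeutrAvidin-enriched and run by diaPASEF LC-MS/MS.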

USP24 = USP24 (UniProt Q9UPU5)
USP24, sequence (Q9UPU5 whole entry): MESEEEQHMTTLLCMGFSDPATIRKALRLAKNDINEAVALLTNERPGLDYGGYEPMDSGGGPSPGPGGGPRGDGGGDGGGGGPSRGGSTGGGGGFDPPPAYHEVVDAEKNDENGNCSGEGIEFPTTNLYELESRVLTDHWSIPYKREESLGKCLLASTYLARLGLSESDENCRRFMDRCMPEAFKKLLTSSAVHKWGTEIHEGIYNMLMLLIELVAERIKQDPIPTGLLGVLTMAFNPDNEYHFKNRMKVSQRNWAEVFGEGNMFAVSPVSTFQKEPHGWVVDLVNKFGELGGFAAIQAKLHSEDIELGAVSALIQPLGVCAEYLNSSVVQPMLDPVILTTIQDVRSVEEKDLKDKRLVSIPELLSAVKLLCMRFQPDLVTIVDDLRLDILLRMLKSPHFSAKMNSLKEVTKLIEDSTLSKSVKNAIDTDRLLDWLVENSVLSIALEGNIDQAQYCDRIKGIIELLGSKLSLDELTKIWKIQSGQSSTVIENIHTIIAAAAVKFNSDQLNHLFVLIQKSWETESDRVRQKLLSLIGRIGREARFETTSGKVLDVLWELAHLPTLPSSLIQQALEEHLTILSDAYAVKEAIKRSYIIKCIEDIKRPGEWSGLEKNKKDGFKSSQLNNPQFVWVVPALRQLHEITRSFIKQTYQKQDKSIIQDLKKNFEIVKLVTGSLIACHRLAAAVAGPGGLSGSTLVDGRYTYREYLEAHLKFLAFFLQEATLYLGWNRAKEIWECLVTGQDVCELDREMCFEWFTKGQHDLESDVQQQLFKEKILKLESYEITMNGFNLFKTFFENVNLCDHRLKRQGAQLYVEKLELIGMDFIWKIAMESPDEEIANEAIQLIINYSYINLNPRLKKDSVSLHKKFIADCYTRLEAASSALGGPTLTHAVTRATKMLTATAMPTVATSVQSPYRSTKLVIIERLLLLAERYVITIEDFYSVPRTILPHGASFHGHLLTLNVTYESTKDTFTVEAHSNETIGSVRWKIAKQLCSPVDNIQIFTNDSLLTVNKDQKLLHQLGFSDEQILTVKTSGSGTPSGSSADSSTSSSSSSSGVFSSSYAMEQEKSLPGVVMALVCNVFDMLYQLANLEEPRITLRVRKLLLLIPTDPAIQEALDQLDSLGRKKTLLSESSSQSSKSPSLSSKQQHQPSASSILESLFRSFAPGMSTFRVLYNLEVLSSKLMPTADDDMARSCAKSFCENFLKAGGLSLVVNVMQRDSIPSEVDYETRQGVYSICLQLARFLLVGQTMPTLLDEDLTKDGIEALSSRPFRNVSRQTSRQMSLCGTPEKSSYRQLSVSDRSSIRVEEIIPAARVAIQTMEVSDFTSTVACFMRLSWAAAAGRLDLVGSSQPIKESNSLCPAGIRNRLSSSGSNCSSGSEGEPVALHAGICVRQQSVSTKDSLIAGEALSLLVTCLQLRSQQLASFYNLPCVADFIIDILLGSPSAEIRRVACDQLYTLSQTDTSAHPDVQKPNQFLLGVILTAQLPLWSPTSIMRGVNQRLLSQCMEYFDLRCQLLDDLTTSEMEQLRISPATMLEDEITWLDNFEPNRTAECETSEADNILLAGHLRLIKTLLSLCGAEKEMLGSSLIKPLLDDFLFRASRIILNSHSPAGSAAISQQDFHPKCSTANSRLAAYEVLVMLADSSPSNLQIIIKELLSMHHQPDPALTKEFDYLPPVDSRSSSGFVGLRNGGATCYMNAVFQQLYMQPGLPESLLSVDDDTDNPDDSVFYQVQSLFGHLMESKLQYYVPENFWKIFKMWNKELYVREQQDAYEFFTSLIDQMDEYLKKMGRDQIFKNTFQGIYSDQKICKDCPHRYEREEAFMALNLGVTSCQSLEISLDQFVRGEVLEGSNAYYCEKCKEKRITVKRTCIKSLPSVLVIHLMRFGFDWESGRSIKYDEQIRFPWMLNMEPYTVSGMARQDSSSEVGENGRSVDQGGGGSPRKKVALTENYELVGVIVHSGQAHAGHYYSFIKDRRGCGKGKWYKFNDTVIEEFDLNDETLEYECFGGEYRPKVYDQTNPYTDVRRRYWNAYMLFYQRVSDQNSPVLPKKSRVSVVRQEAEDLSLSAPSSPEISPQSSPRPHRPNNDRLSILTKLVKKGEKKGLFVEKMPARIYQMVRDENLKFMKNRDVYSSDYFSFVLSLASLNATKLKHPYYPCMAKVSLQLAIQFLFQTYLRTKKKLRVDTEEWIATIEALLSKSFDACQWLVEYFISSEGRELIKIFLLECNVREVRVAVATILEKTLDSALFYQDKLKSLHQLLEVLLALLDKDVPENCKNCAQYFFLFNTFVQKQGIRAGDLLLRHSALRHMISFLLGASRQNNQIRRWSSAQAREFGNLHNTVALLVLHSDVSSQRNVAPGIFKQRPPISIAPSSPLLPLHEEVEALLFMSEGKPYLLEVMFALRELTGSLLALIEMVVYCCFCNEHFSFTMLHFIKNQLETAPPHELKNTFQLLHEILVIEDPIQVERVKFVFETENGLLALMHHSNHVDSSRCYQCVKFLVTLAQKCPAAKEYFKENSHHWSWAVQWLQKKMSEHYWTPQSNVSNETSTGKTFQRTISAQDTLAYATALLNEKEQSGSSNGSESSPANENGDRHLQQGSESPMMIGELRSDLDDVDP
Summary of the method: as §1

USP25 = biological target: T2, USP25 (UniProt Q9UHP3)
T2 sequence (whole entry): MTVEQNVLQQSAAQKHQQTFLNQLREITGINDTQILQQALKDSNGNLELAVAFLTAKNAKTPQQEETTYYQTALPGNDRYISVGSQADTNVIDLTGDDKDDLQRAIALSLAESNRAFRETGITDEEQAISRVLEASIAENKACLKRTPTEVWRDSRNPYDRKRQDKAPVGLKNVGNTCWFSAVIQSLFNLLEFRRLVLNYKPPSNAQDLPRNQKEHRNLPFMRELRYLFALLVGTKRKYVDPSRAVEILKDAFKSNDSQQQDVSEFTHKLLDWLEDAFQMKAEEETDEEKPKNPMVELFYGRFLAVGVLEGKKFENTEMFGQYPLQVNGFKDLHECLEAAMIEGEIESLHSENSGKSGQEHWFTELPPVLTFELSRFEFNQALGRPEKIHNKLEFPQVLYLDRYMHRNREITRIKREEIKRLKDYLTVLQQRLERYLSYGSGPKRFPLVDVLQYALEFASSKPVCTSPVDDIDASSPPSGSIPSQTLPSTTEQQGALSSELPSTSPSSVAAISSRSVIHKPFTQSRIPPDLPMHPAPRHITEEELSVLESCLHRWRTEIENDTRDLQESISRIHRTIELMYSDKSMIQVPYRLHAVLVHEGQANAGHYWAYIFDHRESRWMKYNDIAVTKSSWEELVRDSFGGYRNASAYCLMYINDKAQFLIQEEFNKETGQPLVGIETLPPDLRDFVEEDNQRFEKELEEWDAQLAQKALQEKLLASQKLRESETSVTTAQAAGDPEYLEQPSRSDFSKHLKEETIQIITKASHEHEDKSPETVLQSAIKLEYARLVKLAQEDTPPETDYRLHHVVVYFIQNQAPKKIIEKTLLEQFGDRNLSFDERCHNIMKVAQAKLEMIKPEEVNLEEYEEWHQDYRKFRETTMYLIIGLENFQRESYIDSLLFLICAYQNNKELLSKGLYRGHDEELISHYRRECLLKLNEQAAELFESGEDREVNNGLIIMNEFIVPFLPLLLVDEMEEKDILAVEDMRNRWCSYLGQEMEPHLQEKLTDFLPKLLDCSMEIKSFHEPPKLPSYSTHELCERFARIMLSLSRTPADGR
Summary of the method: as §1

USP28 = biological target: T3, USP28 (UniProt Q96RU2)
T3 sequence (whole entry): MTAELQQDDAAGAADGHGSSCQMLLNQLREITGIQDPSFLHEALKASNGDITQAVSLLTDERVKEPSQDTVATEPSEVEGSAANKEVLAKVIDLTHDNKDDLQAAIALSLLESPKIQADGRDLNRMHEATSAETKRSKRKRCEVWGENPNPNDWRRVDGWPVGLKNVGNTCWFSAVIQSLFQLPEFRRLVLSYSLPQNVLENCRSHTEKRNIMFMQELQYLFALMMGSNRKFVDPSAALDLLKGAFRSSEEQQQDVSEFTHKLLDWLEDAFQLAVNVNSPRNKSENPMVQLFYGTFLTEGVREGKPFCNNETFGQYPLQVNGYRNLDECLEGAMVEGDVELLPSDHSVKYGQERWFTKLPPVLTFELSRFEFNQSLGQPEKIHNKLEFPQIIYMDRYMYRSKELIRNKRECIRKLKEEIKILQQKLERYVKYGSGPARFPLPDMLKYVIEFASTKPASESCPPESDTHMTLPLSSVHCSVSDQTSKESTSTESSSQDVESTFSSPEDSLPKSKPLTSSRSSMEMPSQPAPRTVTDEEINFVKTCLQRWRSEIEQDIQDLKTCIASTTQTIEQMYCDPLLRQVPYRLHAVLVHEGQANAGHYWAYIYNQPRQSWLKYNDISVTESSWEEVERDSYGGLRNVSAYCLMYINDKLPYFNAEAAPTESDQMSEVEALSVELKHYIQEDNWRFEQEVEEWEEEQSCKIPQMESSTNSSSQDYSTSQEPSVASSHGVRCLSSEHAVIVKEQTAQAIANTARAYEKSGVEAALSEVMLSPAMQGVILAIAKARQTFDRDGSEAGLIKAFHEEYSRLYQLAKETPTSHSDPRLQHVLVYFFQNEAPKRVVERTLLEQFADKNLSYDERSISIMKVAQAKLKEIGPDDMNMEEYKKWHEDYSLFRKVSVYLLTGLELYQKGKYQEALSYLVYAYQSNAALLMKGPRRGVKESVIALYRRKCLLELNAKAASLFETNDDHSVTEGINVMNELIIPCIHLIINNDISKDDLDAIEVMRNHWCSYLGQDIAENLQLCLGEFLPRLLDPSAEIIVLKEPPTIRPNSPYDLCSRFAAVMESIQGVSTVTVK
Summary of the method: as §1

Measured: log2 ratio of Biotin-Ahx-Ub-VS probe labelling

O=C(CCl)N1CCC(OCc2ccccc2F)CC1
inactive: USP19 -0.0583 | USP24 -0.486 | USP25 -0.163 | USP28 -0.161
